TEAD-YAP block = TEAD-YAP interaction inhibition | inhibition, % at 9.12 µM | HEK-TIYL cells, TEAD-Gal4/YAP UAS-luciferase luminescence | AID 1259422 | 640,000 compounds, 1.4% hits; in the data active means inhibition above about 32%
GPR151 ag = activates the human receptor GPR151 | 650,000 compounds, 1% hits | AID 1508602 | Q8TDV0 | activation, % at 11.2 µM | PathHunter beta-arrestin GPR151 cells, luminescence; in the data active means activation above about 4.9%
FBW7 activator = activators of human E3 ligase FBW7 | 650,000 compounds, 0.13% hits | normalized activity (activation), % at 26.1 µM | AlphaScreen FBW7–phospho-cyclin E peptide binding, activator screen | Q969H0; in the data active means normalized activity above about 1.9%;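 further: purified mutant Fbw7 with reduced substrate affinity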
MITF inh = blocks human microphthalmia-associated transcription factor; 650,000 compounds, 0.91% hits; AlphaScreen MITF homodimerization, bead proximity signal; inhibition, % at 2.6 µM; O75030; AID 1259374; in the data active means inhibition above about 50%
Target sequence (O75030 whole entry, looked up): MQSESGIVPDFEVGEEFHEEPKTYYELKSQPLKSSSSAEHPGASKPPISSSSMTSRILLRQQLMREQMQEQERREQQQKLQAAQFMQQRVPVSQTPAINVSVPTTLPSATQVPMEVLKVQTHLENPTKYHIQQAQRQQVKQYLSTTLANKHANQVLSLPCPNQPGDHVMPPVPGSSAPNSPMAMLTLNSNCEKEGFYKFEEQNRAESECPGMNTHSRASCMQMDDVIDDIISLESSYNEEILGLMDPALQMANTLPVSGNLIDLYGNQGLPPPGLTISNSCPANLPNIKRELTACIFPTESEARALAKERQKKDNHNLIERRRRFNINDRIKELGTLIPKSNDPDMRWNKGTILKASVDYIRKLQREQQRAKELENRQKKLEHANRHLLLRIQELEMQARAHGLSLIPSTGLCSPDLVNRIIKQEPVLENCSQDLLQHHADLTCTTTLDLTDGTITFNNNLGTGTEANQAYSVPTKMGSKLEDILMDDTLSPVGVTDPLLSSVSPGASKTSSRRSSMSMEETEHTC
Numbers stand for hits; n = inactive; ! = not active in a repeat. Most compounds without a hit are left out; they make up all but 3.4% or so of the library.

SMILES	TEAD-YAP block	GPR151 ag	FBW7 activator	MITF inh
O=[N+]([O-])c1cccc(/C=C/c2ccc3c(Cl)ccc(O)c3n2)c1	n	n	n	n
O=C1[C@@H]2CCCN2C(=O)[C@H]2CN(Cc3cnn(-c4ccccc4Cl)c3)CCN12	n	n	n	n
COc1cccc(/C=N/NC(=O)CSc2cc(C)nc3ccc(C)cc23)c1O	44	n	n	n
COC(=O)C1=CN(Cc2ccc(Cl)cc2)C=C(C(=O)OC)C1c1ccccc1OC(C)C	n	n	2.1	n
CCC(=O)N(CC(C)C)c1nnc(-c2ccccc2C)s1	n	n	n	n
Cc1ccc(NC(=O)C2(S(=O)(=O)c3ccc(Cl)cc3)CC2)cc1	n	n	n	n
Cc1nc(CN(C)C(=O)c2cc(COc3ccc4ncccc4c3)on2)cs1	37.4	n	n	n
CCOc1ccc(C2Oc3ccc(Br)cc3C=C2[N+](=O)[O-])cc1OCC (stereo not drawn)	41	n	n	n
S=c1[nH]c2ccccc2n2c(=S)[nH]nc12	n	n	n	n
COc1cccc(C(=O)N2CCC3(CC2)CC3C(=O)Nc2ccccc2)c1OC (stereo not drawn)	n	n	n	n
CCOc1ccc(S(=O)(=O)Nc2ccc(-c3cn4ccccc4n3)cc2)cc1	n	n	n	n
CC(C)S(=O)(=O)C1=NSC2=NC(=O)/C(=C\c3ccc(Br)o3)C(=N)N21	n	n	n	84
Cc1cc(C)cc(C(=O)OCC(=O)N2CCCC2)c1	n	n	n	n
N#C/C(=C\c1ccc(Br)cc1)C(=O)Nc1cccc2ncccc12	n	n	n	n
O=C(Nc1ccccn1)c1cc2ccccc2o1	71	n	n	n
CC(=O)C(Cc1ccccc1)NC(=O)COc1ccccc1F (stereo not drawn)	n	n	n	n
O=C(NC(=S)Nc1ccc(-c2nc3ncccc3o2)cc1)c1ccccc1	n	n	n	n
COc1ccc(NC(=O)Nc2ccccc2C(N)=O)c(OC)c1	n	n	n	n
COCCOC(=O)c1[nH]c2c(c1C)C(=O)CC(c1ccc(F)cc1)C2 (stereo not drawn)	35	n	n	n
COc1cc(C(=O)N2CCCc3ccccc32)cc(OC)c1OC	n	n	n	n
O=C1CCCC2=C1C(c1ccc(Cl)c(Cl)c1)Nc1ccc(C(=O)c3ccccc3)cc1N2 (stereo not drawn)	50	n	n	n
CCOC(=O)N1CCN(C(=O)C2CCN(Cc3ccc(CC)cc3)CC2)CC1	n	n	n	n
Cc1csc(NC(=O)CSc2nnc(-c3ccccn3)n2-c2ccccc2Cl)n1	61.9	n	n	n
Cc1c2oc3c(C)ccc(C(=O)C4CCCCO4)c3nc-2c(C(=O)C2CCCCO2)c(N)c1=O (stereo not drawn)	96	n	n	n
CC(C)N(CCNc1nc(Nc2ccncc2)nc2c1ncn2CCN1CCCC1=O)C(C)C	n	n	n	n
SMILES	TEAD-YAP block	GPR151 ag	FBW7 activator	MITF inh
CCC(=O)N1CCc2ccc(NC(=O)c3c(F)cccc3F)cc2C1	33	n	n	n
O=C(NNS(=O)(=O)c1ccc(Cl)cc1)c1ccccc1O	n	n	n	n
CC(=O)c1cccc(-c2nc(NCCCN3CCCC3=O)c3ncn(-c4ccsc4)c3n2)c1	58	n	n	n
CC(=O)OCCNc1cc(N2CCCC2)c2noc3c2c1C(=O)c1ccccc1-3	n	n	n	n
COc1ccc2oc(=O)c(-c3nnc(Nc4ccc(Cl)cc4Cl)s3)cc2c1	n	n	n	n
CCCCOc1ccc(N2C(N)=NC(N)=NC2(C)C)cc1	37	n	n	n
CCCCCOC(=O)C1=C(C)NC(=O)NC1c1cccc(Cl)c1 (stereo not drawn)	n	n	n	n
CCc1c(C)sc2ncn(C3CCN(C(=O)Cc4ccsc4)CC3)c(=O)c12	45.3	n	n	n
O=C(CN1C(=O)NC2(CCCCCCC2)C1=O)Nc1ccccc1Br	n	n	n	n
Cc1ccc2c(c1)c(=O)c1ccccc1n2CCCC(=O)Nc1ccc(Br)cc1C	n	n	n	n
COc1ccc2c(c1)CCCN2C(=O)c1cc(OC)c(OC)c(OC)c1	45.1	n	n	n
COc1ccc(N/C=C(\C#N)C(N)=S)cc1OC	37.9	n	n	n
c1cnc(Nc2nc(Nc3ccc4c(c3)OCO4)c3[nH]cnc3n2)cn1	n	n	20.0	n
Cc1ccc(/C=C2\SC(=S)N(CCCC(=O)O)C2=O)cc1	92	n	n	n
CC1Cc2cc(S(=O)(=O)CCC(=O)Nc3cccc(F)c3)ccc2N1C(=O)C1CC1 (stereo not drawn)	n	n	n	n
N=C1C(c2nc3ccccc3s2)=C(O)CN1N	n	n	n	n
CN(C(=O)CN1C(=O)COc2c1cc(Cl)c1cccnc21)C1CCCCC1	n	n	n	n
Cn1c(SCC(=O)Nc2ccc(C(=O)O)cc2)nnc1-c1ccncc1	n	n	n	n
